A selection: hits, their analogues and other compounds. The true share with any hit is near 5.4%.
PHOSPHO1 inh – PubChem AID 1565 | Phosphoethanolamine/phosphocholine phosphatase (Homo sapiens), Q8TCT1 | recombinant PHOSPHO1, absorbance phosphatase assay | inhibition, % at 13.3 µM | 290,000 compounds, 1.1% hits; in the data active = inhibition above about 60%
A3A deaminase – APOBEC3A ssDNA deaminase inhibitors, primary screen, selectivity assay for APOBEC3G inhibitor project, biochemical, FAM/TAMRA oligo cleavage fluorescence; DNA dC->dU-editing enzyme APOBEC-3A (Homo sapiens), P31941; recombinant A3A, FAM/TAMRA ssDNA deamination fluorescence; inhibition, % at 20 µM; 330,000 compounds, 0.41% hits; AID 493011, 2011;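 active = at least 40% inhibition at 20 µM here, with at most 30% in a related deaminase screen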
Target sequence (P31941 whole entry, looked up): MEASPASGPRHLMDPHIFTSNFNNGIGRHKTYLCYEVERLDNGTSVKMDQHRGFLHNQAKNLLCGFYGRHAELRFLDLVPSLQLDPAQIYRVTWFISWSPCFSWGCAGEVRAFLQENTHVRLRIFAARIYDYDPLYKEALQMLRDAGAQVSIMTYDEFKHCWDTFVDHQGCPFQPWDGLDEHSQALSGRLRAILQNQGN
APOBEC3G inh – APOBEC3G DNA deaminase inhibitors, primary screen, biochemical, fluorescence, single-stranded DNA substrate, uHTS; 330,000 compounds, 0.28% hits; recombinant A3G, ssDNA deamination FAM/TAMRA fluorescence; DNA dC->dU-editing enzyme APOBEC-3G (Homo sapiens), Q9HC16; inhibition, % at 20 µM;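 active = inhibition of at least 40% at 20 µM, with no more than 30% in the related APOBEC3A deaminase screen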
aDG glyco act – activators of alpha-DG glycosylation, primary screen, uHTS, Pro5-aDG cells, AlphaScreen. alpha-DG glycosylation AlphaScreen (IIH6); 0% Pro5, 100% B10-LARGE cell signal. activation, % at 10 µM. 360,000 compounds, 0.22% hits. AID 624168, 2012;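 active = activation of at least 8% versus controls, or a plate z-score of at least 8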;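 note: Pro5 are CHO cells carrying HIG-tagged alpha-DG that lacks glycosylation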
ALR H2O2 inh – inhibitors of human ALR sulfhydryl oxidase, primary screen, biochemical, H2O2 detection, HRP-luminol luminescence, single point | purified ALR, DTT oxidation | inhibition, % (test concentration not listed) | 290,000 compounds, 3.8% hits | FAD-linked sulfhydryl oxidase ALR (Homo sapiens), P55789;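 active = mean replicate inhibition above about 79%, with every replicate also reaching it, limit read from the data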
Target sequence (P55789 whole entry, looked up): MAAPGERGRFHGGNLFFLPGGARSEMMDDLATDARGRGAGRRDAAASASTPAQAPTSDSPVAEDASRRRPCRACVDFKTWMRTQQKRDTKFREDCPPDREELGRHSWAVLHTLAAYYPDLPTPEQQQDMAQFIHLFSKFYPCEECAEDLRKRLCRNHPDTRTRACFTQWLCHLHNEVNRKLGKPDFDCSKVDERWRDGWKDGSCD
rCAG binder – binders of r(CAG) RNA repeats, primary screen, biochemical, fluorescence. r(CAG) RNA repeat, TO-PRO-1 dye displacement fluorescence. inhibition, % at 3 µM. 370,000 compounds, 1.3% hits. AID 651821, 2012;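 active = inhibition above the plate cutoff, the mean of all test compounds on that plate plus 3 SD, cut at about 35% in these data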;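 note: higher means more dye released from RNA so lower well fluorescence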
A number is an active result; 0 = inactive; - = no result shown.

SMILES	PHOSPHO1 inh	A3A deaminase	APOBEC3G inh	aDG glyco act	ALR H2O2 inh	rCAG binder
COc1ccc(N2C(=O)CSC2c2ccc3c(c2)OCO3)cc1 (centres undefined)	0	0	0	0	0	0
Cc1ccc(C(=O)N/C(=C/c2ccc(N(C)C)cc2)C(=O)NCC2CCCO2)cc1 (centres undefined)	0	0	0	0	87	0
COC(=O)c1sccc1NC(=O)c1cc(C)on1	0	0	0	0	96	-
COC(=O)c1cc2c(c3c4cc(OC)ccc4n(S(=O)(=O)c4ccc(OC)cc4)c13)C(=O)N(Cc1ccccc1)C2	-	-	-	-	-	0
COC(=O)[C@]12C[C@H](CC(=O)NCc3cccc4ccccc34)C(=O)N(CCC3=CCCCC3)C1=C[C@H](C(C)C)O[C@@H]2C1CC1	-	-	-	-	-	0
COc1cc(NC(=O)C2CCCN(c3ncnc4c3nc3n4CCCCC3)C2)cc(OC)c1OC (centres undefined)	0	0	0	0	0	0
COc1ccc(N(C)C(=S)Nc2ccc3nc(C)c(C)nc3c2)cc1	0	0	0	0	98	0
Cc1ccc(/C=C/C(=O)c2c(C)nc3ccccn23)cc1	0	0	0	0	97.7	0
Cn1c(SCCc2ccccc2)nnc1-c1ccco1	-	-	-	-	-	0
O=[N+]([O-])c1ccc(O)c(/C=N/Nc2nn[nH]n2)c1	0	0	0	0	83.6	0
CCC(c1nnc(SCC(=O)Nc2cc(C)on2)o1)N(C)C (centres undefined)	-	0	0	0	0	0
N#CC(C#N)=Cc1ccc(OC(=O)c2ccccn2)cc1	0	-	-	0	97	0
CCC(C)NC(=O)CSc1nnc(-c2cc(OC)c(OC)c(OC)c2)o1 (centres undefined)	-	-	-	-	-	0
O=C(c1ccc(CS(=O)(=O)c2ccc(Br)cc2)o1)N1CCN(C2CCCCC2)CC1	0	0	0	0	0	0
CCOC(=O)N1CCC(NC(=O)C2CCN(C(=O)N3CCOc4ccccc43)CC2)CC1	0	0	0	0	0	0
Cc1ccc(C(=O)N2CCC[C@@H]2C(=O)N2CCC[C@H]2C(=O)NCc2ccccc2)cc1C	-	-	-	-	-	0
CCOc1ccc2[nH]c(=O)c(CN(Cc3ccccc3)C(=O)N3CCCC3)cc2c1	74	0	0	0	0	0
Cc1cccc(Nc2nc(N)nc(CCl)n2)c1C	0	0	0	0	90.6	0
COc1ccccc1S(=O)(=O)Cc1ccc(C(=O)N2CCN(c3ccc(C)cc3)C(C)C2)o1 (centres undefined)	0	0	0	0	0	0
Cc1ccc(C)c(N2CCN(C(=O)CCS(=O)(=O)c3ccc4c(c3)NC(=O)CO4)CC2)c1	0	0	0	0	0	0
O=S1(=O)CCC(N(N=Cc2ccco2)c2ccccc2)C1 (centres undefined)	-	-	-	-	-	0
COc1ccc(OC)c(S(=O)(=O)N2CCC(C(=O)NCc3cccs3)CC2)c1	-	-	-	-	-	0
Cc1cc2c(cc(C(=O)OC(C(=O)NCc3ccco3)C(C)C)n2C)o1 (centres undefined)	66	0	0	0	0	0
CCOC(=O)c1c(C2COc3ccccc3O2)csc1NC(=O)c1ccco1 (centres undefined)	86.0	0	0	0	0	0
COc1ccccc1CCC(=O)OCC(=O)NC1CCCCC1	0	0	0	0	0	0
SMILES	PHOSPHO1 inh	A3A deaminase	APOBEC3G inh	aDG glyco act	ALR H2O2 inh	rCAG binder
C=CCc1c(C)[nH]c(=S)c(C#N)c1C	82.7	0	0	0	0	0
Cn1c(=N)n(CC(=O)c2ccc(Br)s2)c2ccccc21	0	0	0	13	-	0
NCc1ccc(OCCCN2CCC(C(O)(C3=CCCC3)c3ccccc3)CC2)cc1 (centres undefined)	-	-	-	-	-	0
COc1ccc(-c2nc(CS(=O)CC(=O)NC3CCC(C)CC3)c(C)o2)cc1OC (centres undefined)	0	0	0	0	99	0
O=C(CCc1ccccc1)N[C@H]1[C@H](OCc2ccccc2)CCC[C@@]12C(=O)N(Cc1ccccc1)c1ccc(-c3ccsc3)cc12	-	-	-	-	-	0
CC1CCN(CCCNC(=O)c2ccc(N3CCCC3=O)cc2)CC1	64	0	0	0	0	0
COCCOC(=O)CSc1ncccc1-c1nc2cc(C)c(C)cc2[nH]1	0	0	0	0	98	0
O=C(NCCCn1ccnc1)C(=O)NCC(c1cccnc1)N1CCN(c2ccc(F)cc2)CC1 (centres undefined)	0	0	0	0	0	-
O=C(O)c1ccc(-c2nc(-c3ccccc3)cs2)cc1	0	0	0	0	95.5	0
O=[N+]([O-])c1ccc(S(=O)(=O)Nc2ccc(-c3csc(-c4ccccc4)n3)cc2)cc1	0	0	0	-	0	78.6
Cc1ccc(N2C(N)=C(C#N)C(c3cccs3)C3=C2CC(C)(C)CC3=O)cc1 (centres undefined)	0	0	0	0	0	0
O=c1cc(-c2ccc(O)cc2)oc2c([C@@H]3O[C@H](CO)[C@@H](O)[C@H](O)[C@H]3O)c(O)c([C@@H]3O[C@H](CO)[C@@H](O)[C@H](O)[C@H]3O)c(O)c12	0	0	0	0	-	0
CC(C)OCCCNc1ncnc2c1[nH]c1ccccc12	0	0	0	5.4	0	0
CCc1cccc(NC(=O)CS(=O)Cc2nc(-c3ccc(C)cc3)oc2C)c1 (centres undefined)	0	0	0	0	99	0
COc1ccccc1CCN=C(N)NS(=O)(=O)c1ccccc1F	66	0	0	0	0	0
Cc1noc2ncnc(Sc3c(Cl)cccc3Cl)c12	0	0	0	0	0	0
CC1CCc2nc(NC(=O)CSc3nc4ccccc4o3)sc2C1 (centres undefined)	0	0	0	0	99	0
CCCCNS(=O)(=O)c1ccc2nc(SCC(=O)c3ccc(C#N)cc3)[nH]c2c1	99.0	0	0	0	0	0
O=C(c1ccc(S(=O)(=O)Cc2ccccc2F)c([N+](=O)[O-])c1)N1CCCC1	0	0	0	0	0	0
Cc1nc2cc(N)ccc2n1C1CCCCC1	0	0	0	0	100	0
CN1C(=O)[C@H]2[C@@H](c3ccc(C(F)(F)F)cc3)N[C@]3(CCCN(Cc4cccn4C)C3=O)[C@H]2C1=O	-	-	-	0	-	0
Cc1oc(-c2ccc(Cl)cc2)nc1CS(=O)CC(=O)NCc1ccccn1 (centres undefined)	0	0	0	0	99	0
CCCCn1c(NCc2ccc3c(c2)OCO3)nc2ccccc21	0	0	0	0	92	0
CCN(CCCNC(=O)C1CCCN(S(=O)(=O)CC)C1)c1cccc(C)c1 (centres undefined)	0	0	0	0	99	0
COc1ccc(C=O)cc1CSc1ccccn1	0	0	0	0	97	0
SMILES	PHOSPHO1 inh	A3A deaminase	APOBEC3G inh	aDG glyco act	ALR H2O2 inh	rCAG binder
COc1ccc2c(c1O)C(=O)c1ccccc1C2=O	0	0	0	-	0	-
Cc1cccc(NC(=O)Nc2cc(C)on2)c1	0	0	0	0	0	0
CC1CC(C)CN(C(=O)CCCn2c(=S)[nH]c3ccccc3c2=O)C1 (centres undefined)	0	0	0	0	96	0
COC(=O)Cc1cc(=O)n(-c2nc3ccccc3[nH]2)[nH]1	0	0	0	0	0	42
COC(=O)[C@]12C[C@H](CC(=O)NCc3cccc4ccccc34)C(=O)N(CCC3=CCCCC3)C1=C[C@H](C(C)(C)C)O[C@@H]2C	-	-	-	-	-	0
C[C@@H]1CCCN1c1ccc2c(c1)OCCCN(C1CC1)S2(=O)=O	-	-	-	-	-	0
